Whole data set: some 68,000 sequences, median “fluorescence intensity (a.u.)” near 9,100, cut for the highest 2% near 16,000. This excerpt belongs to a sample that is enriched for the highest values.
What follows are sequences tested against OsWRKY34 (Oryza sativa, UniProt Q0JBA9 1-250) (assay: protein-binding microarray (RPBM); PBS, 2% BSA, 51.3 ng/ul salmon testes DNA, 50 uM zinc acetate, 200 nM TF, 25 C, 1 h; high values mean tight binding). Conditions: protein: recombinant; tags: N-terminal polyhistidine and DsRed monomer fusion (pET32a); label: CyDye5-dUTP incorporated in the synthesized complementary strand; 3' TTTTT single-stranded linker to array surface; dsDNA, one strand shown.
Sequence of OsWRKY34 (Q0JBA9 entry or part of it): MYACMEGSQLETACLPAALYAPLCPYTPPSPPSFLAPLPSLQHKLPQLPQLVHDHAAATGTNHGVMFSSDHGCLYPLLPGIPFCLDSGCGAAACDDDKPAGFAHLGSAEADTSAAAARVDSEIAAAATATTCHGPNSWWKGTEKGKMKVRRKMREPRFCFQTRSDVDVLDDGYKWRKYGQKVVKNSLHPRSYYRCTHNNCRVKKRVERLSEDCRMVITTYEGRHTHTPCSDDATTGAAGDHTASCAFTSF
How it was run: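 For the binding signal, per-feature fluorescence intensity was read in arbitrary units on an Axon 4000B scanner. Before scanning, a 2% BSA-blocked custom Agilent array made double-stranded with Cy5-dUTP was washed after 1 h at 25 °C with 200 nM protein and 50 µM zinc acetate. The proteins were Ni–NTA-purified transcription factors with N-terminal polyhistidine and DsRed fusions, expressed in E. coli BL21-CodonPlus.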

Question: Which binding signal does the source give for “GTTCCAAAATTTTTCTTTAAACTTCCAACATTTTCATCACCGGAGTCACCTAGTGCAG” here?
Answer: 9190 fluorescence intensity (a.u.)

Question: With “TTCAAATTGTTGCTGCTCTGTGCTAGCCTTTTCATATTGACGGAGTCACCTAGTGCAG” as the sequence, how does the binding signal read?
Answer: 9110 fluorescence intensity (a.u.)

Question: Which binding signal does the source give for “GCCACTCCTGACGTCAGCGTTGACTCGGTCAAACCCATCGCGGAGTCACCTAGTGCAG” here?
Answer: 19300 fluorescence intensity (a.u.)

Question: For “CCTCTACGCGCGGCCAACGCCGCCGCCGCCGCCGCCGCTCCGGAGTCACCTAGTGCAG”, which binding signal is on record?
Answer: 8370 fluorescence intensity (a.u.)

Question: Which binding signal does the source give for “TAAGATAAACGGTCAAACATTTGCTAAAAAGTCAACGGTGCGGAGTCACCTAGTGCAG” here?
Answer: 17300 fluorescence intensity (a.u.)

Question: Which binding signal does the source give for “TTCTTAACATGTTCGCATATGAAAATAGACTTATTTTTTACGGAGTCACCTAGTGCAG” here?
Answer: 8130 fluorescence intensity (a.u.)

Question: Which binding signal does the source give for “ACACCGCTGACTTTTTAAAACATGTTTTACCGTTCGTCTTCGGAGTCACCTAGTGCAG” here?
Answer: 13600 fluorescence intensity (a.u.)

Question: With “TGTAAGTCATTCCACCATTTCCCACATTCATATTGATGCCCGGAGTCACCTAGTGCAG” as the sequence, how does the binding signal read?
Answer: 8890 fluorescence intensity (a.u.)

Question: Which binding signal does the source give for “CCTCGTTCTTCTTCTTCTCTCTCTGGTTTTACATTTTTACCGGAGTCACCTAGTGCAG” here?
Answer: 10300 fluorescence intensity (a.u.)

Question: How did the binding signal turn out when “GCGCCGTCCCTTCGGGCCCACAAGCCGTCCACCCACTTCCCGGAGTCACCTAGTGCAG” was run?
Answer: 11300 fluorescence intensity (a.u.)

Question: “ACTTTTACATAGAATTTTTTTTTGAACACACCGTTTAGCACGGAGTCACCTAGTGCAG” was tested. Which binding signal did it give?
Answer: 8510 fluorescence intensity (a.u.)

Question: Which binding signal does the source give for “CTACGTGAGCTCGTTGCTGTGTCTCCTCTCTCTGCATCGCCGGAGTCACCTAGTGCAG” here?
Answer: 9690 fluorescence intensity (a.u.)

Question: Which binding signal does the source give for “GCATATAATTAGTTTACCATGGCTTTAATCAATCATATGCCGGAGTCACCTAGTGCAG” here?
Answer: 29300 fluorescence intensity (a.u.)

Question: Which binding signal does the source give for “ACCTACTCACAATCACAGAATCACATCATAACATTATTGTCGGAGTCACCTAGTGCAG” here?
Answer: 9160 fluorescence intensity (a.u.)

Question: For “CTGGTTCGGGAATTTCTGGGTGTATAGGGAAATAATTTATCGGAGTCACCTAGTGCAG”, which binding signal is on record?
Answer: 8060 fluorescence intensity (a.u.)

Question: How did the binding signal turn out when “AACGATTTCTTCAGCATTTTCCATCCCCGCGGCTTCTTCTCGGAGTCACCTAGTGCAG” was run?
Answer: 8230 fluorescence intensity (a.u.)

Question: For “CCTCTCGGGCGCCTCTCCTCTCCATCATTCCTCCCACTGCCGGAGTCACCTAGTGCAG”, which binding signal is on record?
Answer: 9880 fluorescence intensity (a.u.)

Question: For “CCTTGTACCTCTGTCCAGATTCATTGTACTAAGATATGTCCGGAGTCACCTAGTGCAG”, which binding signal is on record?
Answer: 8540 fluorescence intensity (a.u.)

Question: “GTCTCAAAAACTCATTCTCCACACGTAATGGATACTTTTGCGGAGTCACCTAGTGCAG” was tested. Which binding signal did it give?
Answer: 8800 fluorescence intensity (a.u.)

Question: For “TCATTGCTCTCTGTGTTTCTCCGCTATGCCGCCACGTCTTCGGAGTCACCTAGTGCAG”, which binding signal is on record?
Answer: 16700 fluorescence intensity (a.u.)

Question: With “TTTTCGTCTATTTTATTACTGTTGCTTGCCTACAATTCTCCGGAGTCACCTAGTGCAG” as the sequence, how does the binding signal read?
Answer: 13500 fluorescence intensity (a.u.)

Question: With “GCTCGCCGCGTGCTCTCGTCATCCATCCGACCCACGCCCGCGGAGTCACCTAGTGCAG” as the sequence, how does the binding signal read?
Answer: 11000 fluorescence intensity (a.u.)

Question: For “TCCTCATCTTGTGCTCTCAAGTGTTTTAAGTGCTCTCTTTCGGAGTCACCTAGTGCAG”, which binding signal is on record?
Answer: 10500 fluorescence intensity (a.u.)

Question: Which binding signal does the source give for “CCCGTTGACCCAAATTTTCGTTCTCCTCACCGAGTATAGTCGGAGTCACCTAGTGCAG” here?
Answer: 17200 fluorescence intensity (a.u.)

Question: “TGACGCCGTTGACTTTTTCTTACATGTTTGACCATTCGTCCGGAGTCACCTAGTGCAG” was tested. Which binding signal did it give?
Answer: 36700 fluorescence intensity (a.u.)

Question: For “ATGATTTTTGGGTCATTTGGTTTGTTTTTGACTTTTGCAACGGAGTCACCTAGTGCAG”, which binding signal is on record?
Answer: 12100 fluorescence intensity (a.u.)

Question: For “TCTCCTCCATCATCGCAGCCAACTCCAACATCCTGAGCTCCGGAGTCACCTAGTGCAG”, which binding signal is on record?
Answer: 9510 fluorescence intensity (a.u.)

Question: For “GCTTGCAGGGCTTGGTTGTTTCTTCTTCCGTTTTTTTTTACGGAGTCACCTAGTGCAG”, which binding signal is on record?
Answer: 13600 fluorescence intensity (a.u.)

Question: How did the binding signal turn out when “CCCCACATCTTTTGCTAGCATGCCCCTACCCATTCATATTCGGAGTCACCTAGTGCAG” was run?
Answer: 10500 ± 300 fluorescence intensity (a.u.)

Question: “CTTTTGGTCTTCCCTTTCTTTTCTTCTTCTTCTTCTTCTTCGGAGTCACCTAGTGCAG” was tested. Which binding signal did it give?
Answer: 10400 fluorescence intensity (a.u.)

Question: With “TACTAATTTCCTTCGCACATCCAGCAATCAGATATCCTGACGGAGTCACCTAGTGCAG” as the sequence, how does the binding signal read?
Answer: 9760 fluorescence intensity (a.u.)

Question: For “GCTTTGAACACTCATCTCCTCACCGTGTTTGTTAGAGCTCCGGAGTCACCTAGTGCAG”, which binding signal is on record?
Answer: 11200 fluorescence intensity (a.u.)

Question: Which binding signal does the source give for “CGCGTAACCCACCCAATGTTTCACTCCTGCAGCACTTGACCGGAGTCACCTAGTGCAG” here?
Answer: 9370 fluorescence intensity (a.u.)

Question: Which binding signal does the source give for “ACTTCTTTAGGCGTTGACTTCTCCCTTTTCCTTTACTATTCGGAGTCACCTAGTGCAG” here?
Answer: 14800 fluorescence intensity (a.u.)

Question: With “GGGCAAGGGGAGCGGATGGGCGGGGAGGAGGCAGGCTGCGCGGAGTCACCTAGTGCAG” as the sequence, how does the binding signal read?
Answer: 11600 fluorescence intensity (a.u.)

Question: How did the binding signal turn out when “ATCCCAAACACTCTCGCCTCGTCTCCTCTCACACCACACGCGGAGTCACCTAGTGCAG” was run?
Answer: 10500 fluorescence intensity (a.u.)

Question: “ATATGTTTAAAAAAGTCAACGGCGTCAAACATTTAGGGATCGGAGTCACCTAGTGCAG” was tested. Which binding signal did it give?
Answer: 18600 fluorescence intensity (a.u.)

Question: Which binding signal does the source give for “GATGTGGATTTGGGATGTTAATTTGATTTGGGATTTGGGGCGGAGTCACCTAGTGCAG” here?
Answer: 10600 fluorescence intensity (a.u.)

Question: Which binding signal does the source give for “CAGTAACAATCACTCATTCTCAGTATCTGCTACTCCTCTACGGAGTCACCTAGTGCAG” here?
Answer: 8710 fluorescence intensity (a.u.)

Question: With “GTGGCGTCAAAGTATTGAGGGCGGGGATGCGGCCACCGTACGGAGTCACCTAGTGCAG” as the sequence, how does the binding signal read?
Answer: 8640 fluorescence intensity (a.u.)

Question: “TGCTGTGGTGTGGTGTGGTGTGAATTTTGTTGATTGGTCGCGGAGTCACCTAGTGCAG” was tested. Which binding signal did it give?
Answer: 8750 fluorescence intensity (a.u.)

Question: How did the binding signal turn out when “TTCGTTGACCAAGTTTAATTCAAATTCAATTCAATTTTAACGGAGTCACCTAGTGCAG” was run?
Answer: 9760 fluorescence intensity (a.u.)

Question: How did the binding signal turn out when “ACAGTACGCTACTATTCATACGCTAAATTTGTCTTTTTTACGGAGTCACCTAGTGCAG” was run?
Answer: 9830 fluorescence intensity (a.u.)

Question: With “GAAATGTTGGTGACGGTGGAGGATTTTGTTGTTTTAGTGTCGGAGTCACCTAGTGCAG” as the sequence, how does the binding signal read?
Answer: 9790 fluorescence intensity (a.u.)

Question: How did the binding signal turn out when “GGTTATGGTTCAATTCTAATGTTCCTTTGGTGTCACATTTCGGAGTCACCTAGTGCAG” was run?
Answer: 8200 fluorescence intensity (a.u.)
